Experimental data as given in paper PMC7862700, “An all-to-all approach to the identification of sequence-specific readers for epigenetic DNA modifications on cytosine”.

Legend:
Experiment in all cases: DAPPL (digital affinity profiling via proximity ligation, sequencing); 10 mM Tris-HCl pH 7.5, 50 mM NaCl, 1 mM DTT, 4% glycerol, room temperature, 30 min; GST-TFs on glutathione beads, 16-mer random dsDNA library, 0.1% formaldehyde crosslink after washing; high values mean tight binding
[1] = biological target: T1, FEV (Homo sapiens, UniProt Q99581 1-238); conditions: protein: recombinant; tags: N-terminal GST; dsDNA, one strand shown
T1 sequence: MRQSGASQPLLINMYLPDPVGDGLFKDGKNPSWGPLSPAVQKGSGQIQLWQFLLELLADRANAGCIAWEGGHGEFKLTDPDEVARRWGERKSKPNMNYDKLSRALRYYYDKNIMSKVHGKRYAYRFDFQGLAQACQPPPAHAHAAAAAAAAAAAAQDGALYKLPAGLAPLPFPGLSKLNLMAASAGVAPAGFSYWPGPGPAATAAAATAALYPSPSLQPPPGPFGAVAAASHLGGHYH
Outline: (§1)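 After expression in yeast as GST fusions, human transcription factors were bound to glutathione beads, DNA-barcoded and mixed with a tag-only sample. The pools were incubated with 200 nmole of a 16-mer random double-stranded DNA library in Tris/NaCl/DTT/glycerol buffer (30 min, room temperature), washed and crosslinked with 0.1% formaldehyde. Proximity ligation with BsaI/T4 ligase ran for 1 h at 37 °C, before PCR amplification and sequencing on an Illumina NextSeq500. Binding signal is a hexamer's read frequency for a factor divided by its frequency for the tag-only sample.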

[2] = biological target: ETV5 (Homo sapiens, UniProt P41161 1-510); conditions: protein: recombinant; tags: N-terminal GST; dsDNA, one strand shown
Sequence of ETV5 (P41161 whole entry): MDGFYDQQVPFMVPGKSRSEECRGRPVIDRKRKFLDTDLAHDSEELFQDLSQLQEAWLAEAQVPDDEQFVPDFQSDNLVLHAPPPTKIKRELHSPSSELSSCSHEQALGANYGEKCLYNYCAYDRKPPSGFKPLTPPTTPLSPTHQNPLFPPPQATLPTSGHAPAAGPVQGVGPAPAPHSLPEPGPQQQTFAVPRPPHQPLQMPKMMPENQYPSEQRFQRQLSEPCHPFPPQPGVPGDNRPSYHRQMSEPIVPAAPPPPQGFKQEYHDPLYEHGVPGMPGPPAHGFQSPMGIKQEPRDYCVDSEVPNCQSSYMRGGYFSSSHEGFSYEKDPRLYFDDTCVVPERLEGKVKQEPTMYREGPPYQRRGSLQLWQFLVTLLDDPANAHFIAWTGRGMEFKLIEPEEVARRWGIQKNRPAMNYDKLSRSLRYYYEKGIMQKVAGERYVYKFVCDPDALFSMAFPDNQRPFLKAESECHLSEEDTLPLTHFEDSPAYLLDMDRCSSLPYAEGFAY
Outline: as §1

[3] = biological target: HSF1 (Homo sapiens, UniProt Q00613 1-529); conditions: protein: recombinant; tags: N-terminal GST; chain copies: 3; dsDNA, one strand shown
Sequence of HSF1 (Q00613 whole entry): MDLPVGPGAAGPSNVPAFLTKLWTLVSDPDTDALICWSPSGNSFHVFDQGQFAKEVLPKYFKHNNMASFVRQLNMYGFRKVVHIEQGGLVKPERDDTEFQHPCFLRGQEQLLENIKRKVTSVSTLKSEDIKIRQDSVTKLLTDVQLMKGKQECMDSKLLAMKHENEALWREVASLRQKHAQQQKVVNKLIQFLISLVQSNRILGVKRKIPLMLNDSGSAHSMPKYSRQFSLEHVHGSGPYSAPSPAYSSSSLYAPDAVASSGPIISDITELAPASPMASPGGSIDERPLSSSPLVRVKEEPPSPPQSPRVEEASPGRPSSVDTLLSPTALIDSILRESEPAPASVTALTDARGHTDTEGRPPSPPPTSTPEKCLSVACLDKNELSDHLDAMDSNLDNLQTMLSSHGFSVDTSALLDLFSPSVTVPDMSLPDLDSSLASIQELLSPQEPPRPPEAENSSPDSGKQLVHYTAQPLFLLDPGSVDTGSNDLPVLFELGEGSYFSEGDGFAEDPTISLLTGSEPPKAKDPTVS
Outline: as §1

[4] = biological target: T2, SPIC (Homo sapiens, UniProt Q8N5J4 1-248); conditions: protein: recombinant; tags: N-terminal GST; dsDNA, one strand shown
T2 sequence: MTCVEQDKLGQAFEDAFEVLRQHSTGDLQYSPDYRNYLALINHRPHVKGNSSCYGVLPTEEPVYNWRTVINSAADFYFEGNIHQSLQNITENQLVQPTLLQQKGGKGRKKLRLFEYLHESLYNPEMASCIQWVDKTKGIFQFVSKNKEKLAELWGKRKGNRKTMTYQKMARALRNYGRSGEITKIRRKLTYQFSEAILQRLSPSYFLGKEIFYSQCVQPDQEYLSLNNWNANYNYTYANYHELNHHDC
Outline: as §1

[5] = biological target: ELF4 (Homo sapiens, UniProt Q99607 1-663); conditions: protein: recombinant; tags: N-terminal GST; dsDNA, one strand shown
Sequence of ELF4 (Q99607 whole entry): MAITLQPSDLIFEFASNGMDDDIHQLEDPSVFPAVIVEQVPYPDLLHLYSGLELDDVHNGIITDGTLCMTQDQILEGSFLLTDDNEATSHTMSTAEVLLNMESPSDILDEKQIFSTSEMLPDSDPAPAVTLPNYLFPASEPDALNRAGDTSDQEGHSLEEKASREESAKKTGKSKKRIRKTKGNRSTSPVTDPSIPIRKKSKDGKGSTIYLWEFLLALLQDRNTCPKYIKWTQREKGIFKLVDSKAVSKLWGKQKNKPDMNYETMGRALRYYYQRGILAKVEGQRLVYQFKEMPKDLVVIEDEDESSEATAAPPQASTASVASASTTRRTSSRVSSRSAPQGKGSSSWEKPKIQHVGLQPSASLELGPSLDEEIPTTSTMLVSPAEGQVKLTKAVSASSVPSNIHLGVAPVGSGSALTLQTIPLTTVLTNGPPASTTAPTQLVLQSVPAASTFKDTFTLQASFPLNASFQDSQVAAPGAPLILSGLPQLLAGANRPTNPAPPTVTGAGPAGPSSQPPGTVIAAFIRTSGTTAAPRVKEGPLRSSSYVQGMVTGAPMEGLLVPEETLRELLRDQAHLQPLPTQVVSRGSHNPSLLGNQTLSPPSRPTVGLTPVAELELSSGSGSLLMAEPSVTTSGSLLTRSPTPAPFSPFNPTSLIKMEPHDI
Outline: as §1

[6] = biological target: T3, ELK4 (Homo sapiens, UniProt P28324-2 1-405); conditions: protein: recombinant; tags: N-terminal GST; dsDNA, one strand shown
T3 sequence: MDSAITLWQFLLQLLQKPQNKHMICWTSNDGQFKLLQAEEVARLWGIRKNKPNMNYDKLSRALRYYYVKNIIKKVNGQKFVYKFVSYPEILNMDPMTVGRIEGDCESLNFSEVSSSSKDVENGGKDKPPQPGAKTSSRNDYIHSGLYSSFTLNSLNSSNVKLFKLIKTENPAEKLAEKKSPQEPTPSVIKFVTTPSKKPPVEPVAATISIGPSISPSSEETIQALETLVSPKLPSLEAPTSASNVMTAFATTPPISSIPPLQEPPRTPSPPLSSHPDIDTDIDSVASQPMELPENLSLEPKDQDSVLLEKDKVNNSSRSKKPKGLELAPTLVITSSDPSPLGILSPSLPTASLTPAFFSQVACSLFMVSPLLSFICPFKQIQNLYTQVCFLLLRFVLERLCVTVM
Outline: as §1

[7] = biological target: T4, ETV2 (Homo sapiens, UniProt O00321 1-342); conditions: protein: recombinant; tags: N-terminal GST; dsDNA, one strand shown
T4 sequence: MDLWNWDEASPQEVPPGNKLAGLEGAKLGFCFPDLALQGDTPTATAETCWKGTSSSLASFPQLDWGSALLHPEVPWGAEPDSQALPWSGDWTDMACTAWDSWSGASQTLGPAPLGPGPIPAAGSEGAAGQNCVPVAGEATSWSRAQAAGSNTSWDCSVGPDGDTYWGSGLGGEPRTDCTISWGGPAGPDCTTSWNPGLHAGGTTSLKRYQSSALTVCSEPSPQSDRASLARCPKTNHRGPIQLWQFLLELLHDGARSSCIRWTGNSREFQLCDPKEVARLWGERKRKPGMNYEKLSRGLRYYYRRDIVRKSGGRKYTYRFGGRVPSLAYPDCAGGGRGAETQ
Outline: as §1

[8] = biological target: T5, ELF3 (Homo sapiens, UniProt P78545 1-371); conditions: protein: recombinant; tags: N-terminal GST; dsDNA, one strand shown
T5 sequence: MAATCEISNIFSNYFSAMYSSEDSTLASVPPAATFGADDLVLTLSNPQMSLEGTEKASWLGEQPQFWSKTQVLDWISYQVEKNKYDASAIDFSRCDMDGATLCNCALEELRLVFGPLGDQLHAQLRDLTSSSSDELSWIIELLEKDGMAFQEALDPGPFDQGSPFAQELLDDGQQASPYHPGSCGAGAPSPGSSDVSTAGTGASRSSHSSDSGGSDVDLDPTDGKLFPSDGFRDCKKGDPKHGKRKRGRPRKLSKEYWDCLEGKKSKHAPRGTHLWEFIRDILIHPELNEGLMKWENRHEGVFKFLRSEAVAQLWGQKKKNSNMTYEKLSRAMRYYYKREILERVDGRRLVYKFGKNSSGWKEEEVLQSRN
Outline: as §1

[9] = biological target: CRX (Homo sapiens, UniProt O43186 1-299); conditions: protein: recombinant; tags: N-terminal GST; dsDNA, one strand shown
Sequence of CRX (O43186 whole entry): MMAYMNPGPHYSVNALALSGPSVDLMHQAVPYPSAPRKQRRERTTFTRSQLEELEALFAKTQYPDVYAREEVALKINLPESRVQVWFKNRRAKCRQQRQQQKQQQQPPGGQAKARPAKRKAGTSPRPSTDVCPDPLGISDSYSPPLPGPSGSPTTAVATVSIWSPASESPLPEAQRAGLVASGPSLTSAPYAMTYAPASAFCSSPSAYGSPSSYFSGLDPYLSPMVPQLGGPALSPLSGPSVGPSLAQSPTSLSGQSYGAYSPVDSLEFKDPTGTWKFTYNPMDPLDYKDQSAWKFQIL
Outline: as §1

Question: How did the binding signal [1] turn out when GTCTCG was run?
Answer: 1.3 fold enrichment (6-mer frequency, TF over GST control)

Question: What about the binding signal [2] of the same sequence?
Answer: 1.25 fold enrichment (6-mer frequency, TF over GST control)

Question: What about the binding signal [3] of the same sequence?
Answer: 1.55 fold enrichment (6-mer frequency, TF over GST control)

Question: What about the binding signal [4] of the same sequence?
Answer: 1.21 fold enrichment (6-mer frequency, TF over GST control)

Question: What about the binding signal [5] of the same sequence?
Answer: 1.43 fold enrichment (6-mer frequency, TF over GST control)

Question: What about the binding signal [6] of the same sequence?
Answer: 1.3 fold enrichment (6-mer frequency, TF over GST control)

Question: What about the binding signal [7] of the same sequence?
Answer: 1.03 fold enrichment (6-mer frequency, TF over GST control)

Question: And the binding signal [8]?
Answer: 1.35 fold enrichment (6-mer frequency, TF over GST control)

Question: And the binding signal [9]?
Answer: 1.06 fold enrichment (6-mer frequency, TF over GST control)
